Records with an inconclusive call do not appear. Activity calls are given as the source filed them. Unless noted, calls follow the shape of the dose curve; as a rule, active = well fitted curve in the direction sought with a large enough effect in the repeat runs; inconclusive = weak or mixed curves; inactive = no such curve, though single readings can be large; an effect the other way counts as inactive or inconclusive.
Tests used:
[1] = qHTS assay to identify small molecule agonists of the vitamin D receptor (VDR) signaling pathway - cell viability counter screen (AID 743224); also: series mostly up to about 63 µM; % is scaled to controls: 0 for no effect and ±100 for the full control effect; nearly all actives have a fitted effect of over 50% in size
In short: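 In parallel with the bla FRET readout, cytotoxicity toward VDR-bla cells after 16 h compound exposure was assessed by CellTiter-Glo, with luminescence recorded after a 30 min room-temperature incubation.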

[2] = qHTS assay to identify small molecule antagonists of the vitamin D receptor (VDR) signaling pathway - cell viability counter screen (AID 743225); also: % is scaled to controls: 0 for no effect and ±100 for the full control effect; nearly all actives have a fitted effect of over 50% in size
In short: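 Compounds were pinned onto VDR-bla HEK 293T cells together with 1-alpha,25-dihydroxyvitamin D3 at 3 nM final. After 16 h at 37C and 5% CO2 plus the reporter readout, cell viability was measured by CellTiter-Glo luminescence (30 min, room temperature).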

[3] = qHTS assay to identify small molecule agonists of the NFkB signaling pathway (AID 1159509; active = well fitted curve in the direction sought with a large enough effect in the signal ratio in the repeat runs, not every such curve was filed as active; the % refers to the signal ratio; also: series mostly up to about 61 µM; % is scaled to controls: 0 for no effect and ±100 for the full control effect)
In short: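 Beta-lactamase reporter assay run in quantitative high-throughput format on an NF-kB-responsive ME-180 line, with 5 hr compound treatment and a FRET-based blue/green fluorescence readout.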

[4] = qHTS assay to identify small molecule agonists of the NFkB signaling pathway - cell viability counter screen (AID 1159515; calls by dose curve; also: series mostly up to about 61 µM; % is scaled to controls: 0 for no effect and ±100 for the full control effect; nearly all actives have a fitted effect of over 55% in size)
In short: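 Plate 2,000 NFkB-bla ME-180 cells/well; incubate overnight. Add compounds, 5 hr at 37 C. Add FRET substrate, 1.5 hr RT. Add CellTiter-Glo, 30 min RT; read luminescence.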

[5] = qHTS assay to identify small molecule agonists of the endoplasmic reticulum stress response signaling pathway (AID 1159516; active = well fitted activation curve with a large enough effect in the signal ratio in the repeat runs, not every such curve was filed as active; the % refers to the signal ratio; also: % is scaled to controls: 0 for no effect and ±100 for the full control effect)
In short: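 Beta-lactamase expression from the ER stress response element in HeLa reporter cells is quantified with the LiveBLAzer B/G FRET substrate, read at 405 nm excitation after 2 hr at room temperature, following 5 hr compound treatment at 37 C.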

[6] = qHTS assay to identify small molecule agonists of the endoplasmic reticulum stress response signaling pathway - cell viability counter screen (AID 1159517; calls by dose curve; also: series mostly up to about 61 µM; % is scaled to controls: 0 for no effect and ±100 for the full control effect; nearly all actives have a fitted effect of over 50% in size)
In short: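 After overnight attachment, ESRE-bla HeLa cells were treated with Tox21 library compounds for 5 hr. CellTiter-Glo luminescence, read 30 min post-addition at room temperature, reported viability.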

[7] = qHTS assay to identify small molecule antagonists of the retinoid-related orphan receptor gamma (ROR-gamma) signaling pathway - cell viability counter screen (AID 1159520); also: % is scaled to controls: 0 for no effect and ±100 for the full control effect; nearly all actives have a fitted effect of over 50% in size
In short: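 Cytotoxicity was read from cellular ATP (CellTiter-Glo luminescence) after 16 hr at 37 C with 1 uM doxycycline induction. The inducer was added 2 hr after compound transfer to Tet-on ROR gamma CHO cells.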

[8] = target: Nuclear receptor ROR-gamma (Homo sapiens) (UniProt P51449); experiment: qHTS assay to identify small molecule antagonists of the retinoid-related orphan receptor gamma (ROR-gamma) signaling pathway (AID 1159521)
In short: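 Test compounds were applied to Tet-on RORγ CHO cells 2 h ahead of doxycycline hyclate (1 uM final). Luciferase reporter activity was quantified by luminescence after 16 h at 37 C and 5% CO2.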

[9] = qHTS assay to identify small molecule agonists of the AP-1 signaling pathway - cell viability counter screen (AID 1159525; calls by dose curve; also: nearly all actives have a fitted effect of over 55% in size)
In short: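 Intracellular ATP by Cell Titer Glo luminescence (30 min, RT) in the same ME-180 AP-1-bla wells after the 5 h compound exposure at 37 °C. Normalised to tetra n-octyl ammonium bromide and DMSO controls.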

[10] = qHTS assay to identify small molecule agonists of the AP-1 signaling pathway (AID 1159526; calls by dose curve; also: % is scaled to controls: 0 for no effect and ±100 for the full control effect)
[11] = target: Retinoic acid receptor RXR-alpha (Homo sapiens) (UniProt P19793); experiment: qHTS assay to identify small molecule agonists of the RXR signaling pathway (AID 1159527; calls by dose curve; also: % is scaled to controls: 0 for no effect and ±100 for the full control effect; nearly all actives have a fitted effect of over 35% in size)
In short: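 Using 9-cis retinoic acid as the reference agonist, chemicals were tested in HEK 293T cells […] for 16 hr; substrate loading lasted 2 hr at room temperature.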

[12] = qHTS assay to identify small molecule agonists of the RXR signaling pathway - cell viability counter screen (AID 1159529)
In short: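 Compounds dissolved in DMSO were pinned onto HEK 293T cells carrying a beta-lactamase reporter under RXR-alpha control and incubated 16 hr. Cytotoxicity was then quantified by CellTiter-Glo luminescence.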

[13] = qHTS assay to identify small molecule antagonists of the retinoid acid receptor (RAR) signaling pathway - cell viability counter screen (AID 1159551); also: % is scaled to controls: 0 for no effect and ±100 for the full control effect; nearly all actives have a fitted effect of over 35% in size
In short: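 Viability of C3RL4 cells is quantified from ATP by luminescence after 6 h treatment at 37 C with compounds and 1 uM retinol.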

[14] = qHTS assay to identify small molecule antagonists of the estrogen related receptor (ERR) signaling pathway from Tox21 library - cell viability counter screen (AID 1224834); also: % is scaled to controls: 0 for no effect and ±100 for the full control effect; nearly all actives have a fitted effect of over 30% in size
In short: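 In this quantitative HTS format, ERR cells receive compounds in DMSO and are incubated for 17.5 h at 37 C. Live-cell protease activity is then detected with CellTiter-Fluor.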

[15] = qHTS assay to identify small molecule antagonists of the retinoic acid receptor (RAR) signaling pathway (AID 1159552)
In short: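 Test chemicals and DMSO controls were pin-transferred onto C3RL4 cells a day after seeding; retinol (1 uM final) followed at once. Luminescent reporter output was quantified after 6 hr of co-incubation and 30 min with detection reagent.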

[16] = qHTS assay to identify small molecule agonists of the retinoic acid receptor (RAR) signaling pathway (AID 1159553); also: % is scaled to controls: 0 for no effect and ±100 for the full control effect
In short: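 Compounds dissolved in DMSO were pinned onto C3RL4 cells seeded the previous day, and plates were held 6 hr at 37 C. RARE-driven luciferase output was then read by luminescence.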

Chain of Retinoic acid receptor RXR-alpha (Homo sapiens) (P19793 whole entry, looked up): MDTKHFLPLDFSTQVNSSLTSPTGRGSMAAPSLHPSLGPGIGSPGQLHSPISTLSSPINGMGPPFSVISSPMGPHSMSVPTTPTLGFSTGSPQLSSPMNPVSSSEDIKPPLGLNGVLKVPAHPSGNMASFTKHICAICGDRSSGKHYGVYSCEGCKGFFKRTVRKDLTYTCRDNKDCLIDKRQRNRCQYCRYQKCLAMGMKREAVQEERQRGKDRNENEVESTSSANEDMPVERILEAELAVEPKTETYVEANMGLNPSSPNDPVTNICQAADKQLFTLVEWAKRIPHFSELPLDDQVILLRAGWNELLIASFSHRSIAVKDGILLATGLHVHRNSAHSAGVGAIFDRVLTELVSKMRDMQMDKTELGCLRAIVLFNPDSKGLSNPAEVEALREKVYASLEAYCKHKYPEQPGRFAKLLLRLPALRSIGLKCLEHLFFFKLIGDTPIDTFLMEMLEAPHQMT

C[Si](C)=O
inactive: activity change, negative = cytotoxicity [1] 2.87% [at 5.95 µM] | viability change, negative = cytotoxic [2] 6.84% [at 6.95 µM] | activation [3] 0.149% [at 6.95 µM] | activity, negative = cytotoxic [4] 10.4% [at 6.95 µM] | activation [5] -1.7% [at 6.95 µM] | activity change, negative = cytotoxicity [6] -12.1% [at 6.95 µM] | activity, negative = cytotoxicity [7] 0.127% [at 8.39 µM] | activity change, negative = inhibition [8] 3.36% [at 8.39 µM] | viability change, negative = cytotoxic [9] -14.5% [at 6.97 µM] | activation [10] -3.55% [at 6.97 µM] | activation [11] 8.36% [at 6.98 µM] | activity change, negative = cytotoxicity [12] 0.062% [at 6.97 µM] | activity change, negative = cytotoxicity [13] 3.8% [at 8.39 µM] | viability change, negative = cytotoxic [14] 2.07% [at 8.39 µM]

c1ccc2nccnc2c1
inactive: Potency [1] | outcome [2] | outcome [3] | outcome [4] | outcome [5] | Potency [6] | outcome [7] | outcome [8] | outcome [9] | outcome [10] | Potency [11] | outcome [12] | outcome [13] | Potency [14]

CCCCOCCOC(=O)COc1nc(Cl)c(Cl)cc1Cl
inactive: Potency [1] | outcome [2] | outcome [3] | outcome [4] | outcome [5] | Potency [6] | outcome [7] | outcome [8] | outcome [9] | outcome [10] | outcome [12] | outcome [13] | outcome [15] | Potency [14]

CO[C@@H]1[C@@H](OC(N)=O)[C@@H](O)[C@H](Oc2ccc3c(O)c(NC(=O)c4ccc(O)c(CC=C(C)C)c4)c(=O)oc3c2C)OC1(C)C
inactive: Potency [1] | outcome [2] | outcome [3] | outcome [4] | outcome [5] | Potency [6] | outcome [7] | outcome [8] | outcome [9] | outcome [10] | Potency [11] | outcome [12] | outcome [13]

CC(=O)Nc1ccc(S(=O)(=O)Nc2ccc([N+](=O)[O-])cc2)cc1
inactive: Potency [1] | outcome [2] | outcome [3] | outcome [4] | outcome [5] | Potency [6] | outcome [7] | outcome [8] | outcome [9] | outcome [10] | outcome [12] | outcome [13] | outcome [15]

CC(C)=CCOC(=O)c1ccccc1
inactive: Potency [1] | outcome [3] | outcome [4] | outcome [5] | Potency [6] | outcome [7] | outcome [8] | outcome [9] | outcome [10] | outcome [12] | outcome [13] | outcome [15] | Potency [16] | Potency [14]

CCOC(=O)[C@H](CCc1ccccc1)N[C@@H](C)C(=O)N1C(=O)N(C)C[C@H]1C(=O)O
inactive: Potency [1] | outcome [2] | outcome [3] | outcome [4] | outcome [5] | Potency [6] | outcome [7] | outcome [8] | outcome [9] | outcome [10] | Potency [11] | outcome [12] | outcome [13] | Potency [14]

C=C(C)C1CCC(C)(O)CC1 (stereo not given)
inactive: Potency [1] | outcome [2] | outcome [3] | outcome [4] | outcome [5] | Potency [6] | outcome [7] | outcome [8] | outcome [9] | outcome [10] | Potency [11] | outcome [12] | outcome [13] | Potency [14]

CCCC(=O)C(C)=O
inactive: Potency [1] | outcome [2] | outcome [3] | outcome [4] | outcome [5] | Potency [6] | outcome [7] | outcome [8] | outcome [9] | outcome [10] | Potency [11] | outcome [12] | outcome [13] | Potency [14]

OCCN(CCO)c1cccc(Cl)c1
inactive: Potency [1] | outcome [2] | outcome [3] | outcome [4] | outcome [5] | Potency [6] | outcome [7] | outcome [8] | outcome [9] | outcome [10] | Potency [11] | outcome [12] | outcome [13] | Potency [14]

CCCCCCCCOS(=O)(=O)O
inactive: Potency [1] | outcome [2] | outcome [3] | outcome [4] | outcome [5] | Potency [6] | outcome [7] | outcome [8] | outcome [9] | outcome [10] | Potency [11] | outcome [12] | outcome [13] | Potency [14]

Nc1ccc2cc(S(=O)(=O)O)cc(O)c2c1
inactive: Potency [1] | outcome [2] | outcome [3] | outcome [4] | outcome [5] | Potency [6] | outcome [7] | outcome [8] | outcome [9] | outcome [10] | outcome [12] | outcome [13] | outcome [15]

CC1=C(C(=O)O)N2C(=O)[C@@H](NC(=O)[C@H](N)c3ccc(O)cc3)[C@H]2SC1
inactive: Potency [1] | outcome [2] | outcome [3] | outcome [4] | outcome [5] | Potency [6] | outcome [7] | outcome [8] | outcome [9] | outcome [10] | outcome [12] | outcome [13] | outcome [15] | Potency [16]

C=C(C)C(=O)OCc1ccccc1
inactive: Potency [1] | outcome [2] | outcome [3] | outcome [4] | outcome [5] | Potency [6] | outcome [7] | outcome [8] | outcome [9] | outcome [10] | Potency [11] | outcome [12] | outcome [13]

O=C(O)c1cc(Br)c(O)c(Br)c1
inactive: Potency [1] | outcome [2] | outcome [3] | outcome [4] | outcome [5] | Potency [6] | outcome [7] | outcome [8] | outcome [9] | outcome [10] | outcome [12] | outcome [13] | outcome [15] | Potency [14]

CC(CC=O)CCCC(C)(C)O (stereo not given)
inactive: outcome [2] | outcome [3] | outcome [4] | outcome [5] | Potency [6] | outcome [7] | outcome [8] | outcome [9] | outcome [10] | outcome [12] | outcome [13] | outcome [15]

O=C(O)CCSSCCC(=O)O
inactive: Potency [1] | outcome [2] | outcome [3] | outcome [4] | outcome [5] | Potency [6] | outcome [7] | outcome [8] | outcome [9] | outcome [10] | outcome [12] | outcome [13] | outcome [15]

C=C(C)C(=O)OCCN(CC)CC
inactive: Potency [1] | outcome [2] | outcome [3] | outcome [4] | outcome [5] | Potency [6] | outcome [7] | outcome [8] | outcome [9] | outcome [10] | Potency [11] | outcome [12] | outcome [13] | Potency [14]
